Test results: PubChem BioAssay AID2049 (The Scripps Research Institute Molecular Screening Center, 2009)
Activity calls are given as the source filed them. How the calls were made is not given here.

System: BCL3
Assay: STAT3 activators, late-stage profile, late-stage follow-up, cell-based, STAT1 reporter, BCL3 qPCR, cytotoxicity (AID 2049)
Conditions: human cell reporter, STAT3/STAT1 activation; BCL3 mRNA qPCR, at 10 µM, stronger effect = higher value

SMILES | fold change | outcome
CCCc1cc(C(=O)Nc2cc(OC)c(Cl)cc2OC)no1 | 1.3 | active
COc1cc(NC(=O)c2cc(C(C)C)on2)c(OC)cc1Cl | 0.42 | inactive; active
COc1cc(NC(=O)c2cc(C3CC3)on2)c(OC)cc1Cl | 2.07 | active; probe
